The source of these data is PubChem BioAssay.

Results filed as inconclusive are left out. Calls of active or inactive are those of the source.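 The calls were made as follows, unless noted: active = viability at or below 30% in both replicate assays; inconclusive = viability at or below 30% in just one of the two assays; inactive = the rest.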

A short description of test [1]: reducers of endogenous Her2 protein level, primary screen, SKBR3 breast tumor cells, AlphaScreen, ATP viability (AID 461;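 active = Her2 level under about 52% in both replicate screens, with viability over 70% of control, limit read from the data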;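 as to Her2 level: lower value means less Her2 protein in the cells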;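 as to viability: percent of carrier control wells set as 100% viability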). The following applies: 18-24 h, measured here: SKBR3 viability, ATP luminescence, at 10 µM.
Test [2] has as its target Receptor tyrosine-protein kinase erbB-2 (Homo sapiens) (UniProt P04626). Described as above. The following applies: 18-24 h, at 10 µM, stronger effect = lower value.
Test [3] in a line: SK-BR-3 cell growth inhibitors, pilot screen, 24 h, human (AID 572;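 active = viability at or below 10% of carrier control in both of two separate runs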;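 also: compound exposure lasted between 18 and 24 h rather than exactly 24 h; 100% = carrier-treated control wells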). The following applies: SK-BR-3 viability, CellTiter-Glo luminescence, at 10 µM, stronger effect = lower value.
Test [4] in a line: HUVEC growth inhibition – cell-based, human, primary screen (AID 575).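 Also: 100% = median of untreated cell wells with 0.1% DMSO on each plate.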 The following applies: HUVEC proliferation, CellTiter-Glo luminescence, 72 h; at 10 µM; stronger effect = lower value.
The nature of test [5]: growth inhibitors of H69AR lung tumor, primary screen, human, duplicate replicates (AID 580;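 active = viability at or under a set limit in both replicates, limit being median viability minus 3 SD, cut at about 48% in these data, passing the limit was not always enough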;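 also: 100% = mean luminescence of untreated wells and 0% = no signal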). The following applies: H69AR lung tumor cells viability, ATP luminescence, 72 h; at 10 µM; stronger effect = lower value.
The nature of test [6]: reversal of MRP1-mediated doxorubicin resistance, pilot screen, H69AR cells, doxorubicin co-treatment (AID 601;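 active = viability loss from added drug above about 55%, and viability with drug at most 40%, in both replicates, limit read from the data, passing the limit was not always enough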). The following applies: CellTiter-Glo, 72 h, at 10 µM; for differential viability (reversal): stronger effect = higher value.
Test [7] can be described thus: 384-well plate pilot, post-Golgi transport modulator project, inhibition of yeast transport mutant growth (AID 636; in the data active = inhibition above about 31%). The following applies: absorbance 615 nm, about 18 h, stronger effect = higher value.
The nature of test [8]: growth suppression of yeast trafficking mutant, preliminary HTS, modulators of trafficking downstream of Golgi apparatus project, 1536-format plate, OD 615 nm (AID 637; in the data active = inhibition above about 30%). The following applies: yeast transport mutant growth, absorbance 615 nm, 18 h; stronger effect = higher value.
Test [9] in a line: OD615 S. cerevisiae growth inhibition, permissive medium, pilot counter-assay, permissive growth control for S. cerevisiae lifespan shortening project (AID 705;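 active = growth inhibition above 25% in both replicates, a cutoff set 3 SD above the mean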). The following applies: OD615, 24 h, at 10 µM, stronger effect = higher value.
Test [10] is described as follows: Restrictive medium S. cerevisiae growth inhibition, OD615, pilot screen of yeast lifespan reduction project, restrictive growth control (AID 706;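 active = growth inhibition above a set limit, 3 SD over mean compound inhibition, in both replicates, cut at about 43% in these data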;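 also: modified DeaD lifespan yeast strain shifted to restrictive glucose medium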). The following applies: OD615, 48 h, at 10 µM, stronger effect = higher value.
Test [11] can be described thus: viability gain of MRP-1-high H69AR cells under doxorubicin, pilot screen, MRP-1 activator project, CellTiter-Glo, duplicate (AID 807;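 active = viability increase at or above a cutoff of the median across tested compounds plus 3 SD, cut at about 8.5% in these data, passing the limit was not always enough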;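 also: compound pretreatment 18-22 h then 72 h combined with doxorubicin; 0% = doxorubicin alone and 100% = vehicle without doxorubicin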). The following applies: H69AR viability with doxorubicin, CellTiter-Glo luminescence; at 10 µM; stronger effect = higher value.
Test [12] can be described thus: growth suppression of beta-catenin knockout HCT116, pilot screen, human colon tumor cells (AID 823;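 active = cell viability at or below a set limit in both duplicate runs, the limit being the all-compound median minus 4 SD, cut at about 23% in these data, passing the limit was not always enough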;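 also: 0% = wells killed by 20 µM Hyamine and 100% = untreated DMSO cell wells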). The following applies: CellTiter-Glo, 60 h, at 10 µM, stronger effect = lower value.
Test [13] in a line: growth suppression of PTEN-deleted HCT116, pilot screen, cell-based, HCT116 clonal line, CellTiter-Glo (AID 824;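 active = viability at or below 27.92% in each of two runs, the all-compound median minus 4 SD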;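 also: 0% = 20 µM Hyamine control and 100% = vehicle cell control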). The following applies: 60 h, at 10 µM, stronger effect = lower value.
Test [14] in a line: inhibitors of the yeast RAM network, pilot screen, dse1pr::URA3 reporter, 5-FOA selection (AID 869;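 active = inhibition over a set limit, the all-compound mean plus 3 SD, in both replicate runs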;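 also: 0% = DMSO wells with no growth and 100% = 10 µM 1-NA-PP1 with full growth; RAM network block rescues cells from 5-FOA so hits raise OD615 growth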). The following applies: S. cerevisiae dse1pr::URA3 5-FOA growth, OD615, 2 d; at 10 µM; stronger effect = higher value; strain carries analog-sensitive mutant Cbk1 kinase.
A short description of test [15]: RAM signaling pathway blockade in yeast – S. cerevisiae, Pdr1DBD-CYC8 efflux-inhibited sensitized strain, primary screen (AID 1298;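 active = RAM network inhibition above 8.4% in each of two replicates, 3 SD over the compound average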;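 also: 0% = DMSO untreated cells without growth and 100% = 10 µM 1-NA-PP1 full growth; higher means more yeast growth rescued from 5-FOA killing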). The following applies: S. cerevisiae cbk1-as DSE1-URA3 strain, 5-FOA growth OD615, 2 d; at 50 µM; stronger effect = higher value.
The mark [16] stands for this setting: H69AR cells + 2 uM doxorubicin, measured here: viability with 2 uM doxorubicin, stronger effect = lower value.
The mark [17] stands for this setting: H69AR cells, compound alone cytotoxicity.

Chain of Receptor tyrosine-protein kinase erbB-2 (Homo sapiens) (P04626 whole entry, looked up): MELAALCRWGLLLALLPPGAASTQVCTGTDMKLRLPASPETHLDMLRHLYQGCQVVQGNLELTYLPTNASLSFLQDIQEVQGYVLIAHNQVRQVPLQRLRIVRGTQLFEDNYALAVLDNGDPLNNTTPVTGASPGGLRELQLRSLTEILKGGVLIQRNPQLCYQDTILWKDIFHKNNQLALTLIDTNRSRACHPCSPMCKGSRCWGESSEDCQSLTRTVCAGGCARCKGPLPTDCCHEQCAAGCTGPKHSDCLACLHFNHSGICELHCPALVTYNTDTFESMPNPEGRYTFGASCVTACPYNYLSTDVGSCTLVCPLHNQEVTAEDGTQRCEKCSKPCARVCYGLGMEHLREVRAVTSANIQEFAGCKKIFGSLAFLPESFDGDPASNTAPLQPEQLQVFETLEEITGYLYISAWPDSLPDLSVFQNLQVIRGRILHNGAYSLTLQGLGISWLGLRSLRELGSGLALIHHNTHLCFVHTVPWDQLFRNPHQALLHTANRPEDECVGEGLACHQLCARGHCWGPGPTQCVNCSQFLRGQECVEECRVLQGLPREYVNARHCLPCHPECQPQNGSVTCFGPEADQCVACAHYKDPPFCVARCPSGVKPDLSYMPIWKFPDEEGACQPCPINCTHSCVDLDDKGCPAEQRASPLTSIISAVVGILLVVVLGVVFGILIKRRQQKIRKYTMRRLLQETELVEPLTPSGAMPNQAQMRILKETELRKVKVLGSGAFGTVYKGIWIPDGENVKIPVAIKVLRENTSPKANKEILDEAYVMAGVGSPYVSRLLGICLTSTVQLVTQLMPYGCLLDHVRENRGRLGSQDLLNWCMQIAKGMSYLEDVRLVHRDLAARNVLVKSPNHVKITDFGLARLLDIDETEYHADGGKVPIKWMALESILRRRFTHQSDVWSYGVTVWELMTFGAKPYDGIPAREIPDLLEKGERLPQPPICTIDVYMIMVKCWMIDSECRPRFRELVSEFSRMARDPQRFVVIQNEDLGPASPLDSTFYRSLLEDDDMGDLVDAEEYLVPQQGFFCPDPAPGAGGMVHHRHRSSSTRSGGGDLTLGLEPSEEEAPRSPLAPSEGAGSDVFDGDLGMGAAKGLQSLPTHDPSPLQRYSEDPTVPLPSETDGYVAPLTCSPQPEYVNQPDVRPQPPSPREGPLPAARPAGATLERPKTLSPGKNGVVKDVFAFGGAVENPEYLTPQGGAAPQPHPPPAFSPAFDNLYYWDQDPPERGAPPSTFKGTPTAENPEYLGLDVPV

Take `COc1ccccc1-n1c(=O)[nH]c2c(C(N)=O)nc(-c3cccnc3)nc21`: the viability in test [1] is 82.5%; in [3], 82.5% (inactive); in test [4] it was 73.7% (inactive); in [5], 69.9% (inactive); in test [6] (setting [16]) it was 75.6%; in test [6] (setting [17]) it was 69.9%. In addition, the viability is 72.9% (inactive) in test [12] and 67.7% (inactive) in test [13]. Further, the Her2 level in [2] is 88.5% (inactive). Besides, the differential viability (reversal) in test [6] (H69AR cells + 2 uM doxorubicin) is -5.7% (inactive). The inhibition in [7] is -3.2% (inactive); in [8] it was -3.93% (inactive); in test [14] it was 2.47% (inactive). Further, the growth inhibition in test [9] was -7.79% (inactive); in test [10] it was -16.8% (inactive). Also, the viability increase in [11] was -7.14% (inactive). In addition, the RAM network inhibition in [15] is 4.37% (inactive).

Take `CCOC(=O)c1nc2sc3c(c2c(=O)[nH]1)CCCC3`: the viability is 80.5% in [1]; 80.5% (inactive) in [3]; 93.8% (inactive) in test [4]; 83.5% (inactive) in test [5]; 87.2% in test [6] (setting [16]); 83.5% in [6] (setting [17]). The viability in test [12] is 107% (inactive); in [13] it was 99.3% (inactive). Moreover, the Her2 level in test [2] was 100% (inactive). In test [6] (H69AR cells + 2 uM doxorubicin), the differential viability (reversal) is -3.7% (inactive). The inhibition was -2.31% (inactive) in [7], -16% (inactive) in test [8] and 2.02% (inactive) in test [14]. Further, the figures for the growth inhibition in test [9] and in [10] were 10.2% (inactive) and 12.2% (inactive), respectively. The viability increase in test [11] is -1.32% (inactive). In [15], the RAM network inhibition was 3.93% (inactive).

As for `Cc1cc(=O)oc2c1c(C)nn2-c1ccc(C(=O)OC(C)C)cc1`, the viability in test [1] was 83.5%; in [3] it was 83.5% (inactive); in test [4] it was 99% (inactive); in [5], 96.9% (inactive); in test [6] (setting [16]), 94.5%; in [6] (setting [17]), 96.9%. In addition, the viability was 97.3% (inactive) in [12] and 87.4% (inactive) in test [13]. Also, in test [2], the Her2 level was 83.5% (inactive). Besides, in test [6] (H69AR cells + 2 uM doxorubicin), the differential viability (reversal) is 2.41% (inactive). Moreover, the inhibition in test [7] is -0.13% (inactive); in [8], 1.15% (inactive); in test [14], 0.78% (inactive). For the same compound, the growth inhibition was -4.51% (inactive) in [9] and 3.34% (inactive) in test [10]. The viability increase in test [11] is -3.1% (inactive). Further, the RAM network inhibition in [15] is 1.04% (inactive).

Consider `COCCN(CCOC)c1ncnc2c1cnn2-c1ccccc1`, for which the viability was 112% in test [1]; 112% (inactive) in test [3]; 88.4% (inactive) in [4]; 86.6% (inactive) in [5]; 93.5% in test [6] (setting [16]); 86.6% in test [6] (setting [17]). Further, the viability in [12] was 107% (inactive); in [13], 98.5% (inactive). The Her2 level in test [2] was 99% (inactive). In addition, in test [6] (H69AR cells + 2 uM doxorubicin), the differential viability (reversal) is -6.92% (inactive). For the same compound, the inhibition was -4.8% (inactive) in [7], 4.33% (inactive) in test [8] and 0.505% (inactive) in test [14]. The growth inhibition in test [9] was -5.8% (inactive); in test [10], 1.92% (inactive). Further, the viability increase in [11] was 1.43% (inactive). Also, the RAM network inhibition in test [15] is 3.39% (inactive).

Consider `CC1CCN(c2nc3c(c(=O)[nH]c(=O)n3C)n2CCSc2ncccn2)CC1`, for which the viability was 96.5% in test [1]; 96.5% (inactive) in [3]; 109% (inactive) in test [4]; 90.8% (inactive) in test [5]; 90.4% in test [6] (setting [16]); 90.8% in [6] (setting [17]). For the same compound, the viability in test [12] and in test [13] was 102% (inactive) in each case. Further, the Her2 level in test [2] was 97% (inactive). The differential viability (reversal) in [6] (H69AR cells + 2 uM doxorubicin) was 0.415% (inactive). For the same compound, the inhibition in test [7] was -4.4% (inactive); in [8], -5.17% (inactive); in test [14], 2.46% (inactive). Besides, the growth inhibition in test [9] was 1.06% (inactive); in [10], -2.73% (inactive). Besides, the viability increase in test [11] was -0.46% (inactive). In addition, in test [15], the RAM network inhibition was 2.81% (inactive).
